Data on 13 compounds can be found in PubChem BioAssay.

Test [1] can be described thus: HepG2 liver cancer cell viability effects, profiling panel, resazurin fluorescence, 24 h, PK04 Diversity Set (AID 1172). Also: test concentration not given here. As to conditions: higher = more signal. (In general: The colour change of resazurin is a common sign of viable cells or microbes.)
The nature of test [2]: basal S. cerevisiae growth modulation, no modifier, primary screen, OD600, strain BY4716, 24 h, basal condition (AID 1173). To be noted: OD600, 24 h, higher = more signal, called active from +8 up or from −8 down.
Test [3] in a line: MM1S myeloma cell viability, profiling panel, resazurin fluorescence, basal, 24 h, PK04 Diversity Set (AID 1174). Also: test concentration not given here. As to conditions: higher = more signal, called active from +8 up or from −8 down.
Test [4] has as its target Dihydroorotate dehydrogenase (quinone), mitochondrial (Plasmodium falciparum (isolate 3D7)) (UniProt Q08210). Nature of the test: PfDHODH enzyme inhibitors, primary screen, biochemical, C-terminal His tag, absorbance 600 nm (AID 1175).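 Also: recombinant parasite enzyme with a five histidine tag at its C terminus; test concentration not given here.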 To be noted: DCIP absorbance 600 nm, higher = more signal, called active from +8 up or from −8 down.
Test [5] can be described thus: P. aeruginosa biofilm formation inhibitors, primary screen, strain PAO1, LB-PBS medium, absorbance 600 nm (AID 1176). Also: test concentration not given here. As to conditions: P. aeruginosa PAO1 growth/biofilm, A600, 12 h; higher = more signal.
Test [6] can be described thus: S. cerevisiae RM11-1a growth modifiers, primary screen, strain RM11-1a, OD600, basal, 24 h (AID 1177).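 Also: cultures grown under basal conditions with no added stressor; test concentration not given here.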 As to conditions: OD600, 24 h, higher = more signal, called active from +8 up or from −8 down.
Test [7] can be described thus: E. coli acrAB mutant growth effects, primary screen, E. coli filamentation inducers, strain DRC39, OD650, 24 h (AID 1178).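 Also: growth measured as culture turbidity by optical density at 650 nm; test concentration not given here.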 As to conditions: higher = more signal, called active from +8 up or from −8 down.
Test [8] is described as follows: E. coli acrAB mutant growth effects, primary screen, E. coli filamentation inducers, strain DRC39, OD650, 48 h (AID 1179).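 Also: screen aims at cell division blockers that make cells filament.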 To be noted: E. coli DRC39 delta-acrAB growth, higher = more signal, called active from +8 up or from −8 down.
The nature of test [9]: RPMI8226 myeloma cell viability, profiling panel, resazurin fluorescence, basal, 24 h, PK04 Diversity Set (AID 1180).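 Also: RPMI8826 multiple myeloma cell line at 5000 cells per well; test concentration not given here.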 As to conditions: higher = more signal.
Test [10] has as its target E3 ubiquitin-protein ligase XIAP (Homo sapiens) (UniProt P98170). Nature of the test: XIAP binders, primary screen, biophysical, small-molecule microarray, fluorescence 635 nm (AID 1181).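 Also: score merges 667 nm emission and signal to noise over triplicate slides.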 To be noted: small-molecule microarray binding, higher = more signal.

Active and inactive are the calls of the source. Unless noted, no rule for the calls is given here.

Chain of E3 ubiquitin-protein ligase XIAP (Homo sapiens) (P98170 whole entry, looked up): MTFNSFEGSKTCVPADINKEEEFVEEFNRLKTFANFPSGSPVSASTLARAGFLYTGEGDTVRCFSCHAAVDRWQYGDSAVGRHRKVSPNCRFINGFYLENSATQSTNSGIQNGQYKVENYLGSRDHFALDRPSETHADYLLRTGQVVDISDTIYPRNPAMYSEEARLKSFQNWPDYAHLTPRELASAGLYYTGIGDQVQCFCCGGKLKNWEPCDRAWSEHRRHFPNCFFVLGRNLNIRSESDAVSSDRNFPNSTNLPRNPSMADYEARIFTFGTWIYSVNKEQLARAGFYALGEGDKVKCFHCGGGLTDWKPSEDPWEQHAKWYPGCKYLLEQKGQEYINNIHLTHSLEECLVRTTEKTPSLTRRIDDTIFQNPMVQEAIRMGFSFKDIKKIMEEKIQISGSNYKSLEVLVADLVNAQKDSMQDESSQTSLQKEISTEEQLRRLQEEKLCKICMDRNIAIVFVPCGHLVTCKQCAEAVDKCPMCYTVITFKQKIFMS
Chain of Dihydroorotate dehydrogenase (quinone), mitochondrial (Plasmodium falciparum (isolate 3D7)) (Q08210 whole entry, looked up): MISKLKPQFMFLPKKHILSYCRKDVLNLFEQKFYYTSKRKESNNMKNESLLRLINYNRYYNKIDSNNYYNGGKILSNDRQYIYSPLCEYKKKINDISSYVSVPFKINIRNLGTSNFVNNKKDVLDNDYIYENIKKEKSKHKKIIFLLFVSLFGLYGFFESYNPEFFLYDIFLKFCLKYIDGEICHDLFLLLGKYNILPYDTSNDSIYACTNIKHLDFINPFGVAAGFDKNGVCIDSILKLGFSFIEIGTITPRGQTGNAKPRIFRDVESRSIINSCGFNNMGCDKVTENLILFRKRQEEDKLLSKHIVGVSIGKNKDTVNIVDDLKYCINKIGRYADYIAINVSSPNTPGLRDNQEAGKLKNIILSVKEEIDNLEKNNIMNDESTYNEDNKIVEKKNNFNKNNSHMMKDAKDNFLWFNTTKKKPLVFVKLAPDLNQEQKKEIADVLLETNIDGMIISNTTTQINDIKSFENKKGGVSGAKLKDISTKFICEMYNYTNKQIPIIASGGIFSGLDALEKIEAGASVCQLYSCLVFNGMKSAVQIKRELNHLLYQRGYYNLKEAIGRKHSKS

As to `CC(C)c1ccc(NN2C(C(O)c3cc(C(F)(F)F)cc(C(F)(F)F)c3)C=CC3C(=O)N(c4ccccc4)C(=O)C32)cc1` (stereo not given), the z-score was -2.42 in test [1]; -1.33 (inactive) in test [2]; -3.12 (inactive) in [3]; 1.18 (inactive) in test [5]; 1.79 (inactive) in test [6]; -0.447 (inactive) in test [7]. The z-score in test [8] was -0.729 (inactive); in test [9] it was -5.25. Further, the results for the composite z-score in [4] and in test [10] were 0.643 (inactive) and 0.0813, respectively.
For the compound `CN(C)CCCNC(=O)[C@@]1(C)c2ccccc2C(=O)N(Cc2cc(F)cc(C(F)(F)F)c2)[C@H]1c1ccc(CO)cc1`, the z-score was 0.101 in test [1]; -0.84 (inactive) in [2]; 0.079 (inactive) in test [3]; 0.264 (inactive) in [5]; -1.11 (inactive) in test [6]; 0.706 (inactive) in [7]. The z-score in test [8] was -0.175 (inactive); in test [9] it was -0.406. In addition, the results for the composite z-score in [4] and in test [10] were -0.478 (inactive) and -0.0079, respectively.
For the compound `O=C(NCc1ccccc1)[C@@]1(Cc2ccccc2)N=C(c2ccc(OCCCO)cc2)O[C@H]1c1ccccc1`, the z-score in test [1] is -0.0664; in test [2], 0.629 (inactive); in test [3], -1.67 (inactive); in test [5], 0.494 (inactive); in test [6], 1.7 (inactive); in test [7], 0.482 (inactive). The values for the z-score in test [8] and in test [9] were -0.3 (inactive) and -2.66, respectively. Further, the composite z-score in test [4] was 0.987 (inactive); in test [10], -0.0563.
`C=C(CCCC)/C(=C/C[C@@H](OC(C)=O)c1ccccc1OCCO)c1cnc2ccccc2c1`: the z-score in test [1] is -1.25; in test [2], -1.66 (inactive); in test [3] it was -0.614 (inactive); in test [5], 0.191 (inactive); in test [6], 0.862 (inactive); in [7], -0.765 (inactive). Also, the z-score in [8] is -0.587 (inactive); in test [9], -0.52. Further, the composite z-score in [4] was -7.22 (inactive); in test [10], -0.198.
Regarding `C=CCOC(=O)[C@H]1[C@@H]2C(=O)O[C@@H](c3ccccc3)[C@@H](c3ccccc3)N2[C@@H](c2ccc(OCCOC(=O)[C@@H]3C[C@@H]4C(=O)N[C@@H](CCCCN(C)C)C(=O)N4[C@@H]3c3ccc(O)cc3)cc2)[C@]12C(=O)Nc1ccc(I)cc12`, the z-score was -0.513 in test [1]; -1.17 (inactive) in test [2]; -1.06 (inactive) in [3]; 1.26 (inactive) in test [5]; 1.65 (inactive) in test [6]; -0.619 (inactive) in test [7]. The z-score is 0.767 (inactive) in test [8] and -1.18 in test [9]. Also, the values for the composite z-score in test [4] and in [10] were -1.71 (inactive) and -0.0749, respectively.
As for `CCOC(=O)C1=CCC(c2ccccc2)N(S(=O)(=O)CC[Si](C)(C)C)C1` (stereo not given), the z-score is 1.17 in [1]; -1.48 (inactive) in test [2]; 0.406 (inactive) in test [3]; -0.461 (inactive) in [5]; -0.0286 (inactive) in [6]; -0.117 (inactive) in [7]. The figures for the z-score in test [8] and in test [9] were 1.05 (inactive) and 0.681, respectively. For the same compound, the composite z-score is 0.49 (inactive) in test [4] and -0.192 in test [10].
In the case of `Cc1ccc(S[C@]2(C(=O)NCCN3CCOCC3)CC(=O)N(Cc3ccccc3)[C@@H]2c2ccc(CO)cc2I)cc1`, the z-score is -0.396 in test [1]; -3.23 (inactive) in [2]; -2.91 (inactive) in [3]; 0.422 (inactive) in [5]; -1.71 (inactive) in [6]; 0.359 (inactive) in test [7]. The z-score in test [8] was -0.46 (inactive); in [9], -2.02. The values for the composite z-score in [4] and in test [10] were -4.58 (inactive) and -0.152, respectively.
With `CCCCN1CC=CC23O[C@@H]4/C=C\CCC(C)OC(=O)C4[C@H]2C(=O)N(CCCCCO)[C@@H]3C1=O` (stereo not given in full), the z-score in [1] was 0.389; in [2], 0.0305 (inactive); in test [3] it was 0.96 (inactive); in test [5], 0.646 (inactive); in test [6], -0.0125 (inactive); in [7], 0.511 (inactive). Besides, the results for the z-score in test [8] and in test [9] were 0.35 (inactive) and 0.05, respectively. In addition, the composite z-score in test [4] is 0.18 (inactive); in [10] it was -0.0436.
For `COC(=O)[C@@]1(Cc2ccc(F)cc2)[C@H]2c3cc(C(=O)N(C)C)n(CC4CC4)c3C[C@H]2CN1C(=O)c1ccccc1`, the z-score in [1] was -0.881; in test [2], 1.78 (inactive); in [3] it was -1.37 (inactive); in test [5] it was 0.206 (inactive); in test [6] it was 0.479 (inactive); in test [7], -0.868 (inactive). Moreover, the z-score in test [8] was -0.398 (inactive); in test [9] it was -2.09. Also, the composite z-score was -0.0778 (inactive) in test [4] and 0.454 in test [10].
For the compound `COc1ccc(CCNC(=O)[C@@H]2c3ccccc3C(=O)N(C3Cc4ccccc4C3)[C@H]2c2ccc(CO)cc2)cc1`, the z-score in [1] was 0.763; in test [2] it was 0.594 (inactive); in test [3] it was -0.642 (inactive); in [5], 0.292 (inactive); in test [6] it was 0.205 (inactive); in test [7] it was -0.195 (inactive). Also, the z-score in [8] is 0.121 (inactive); in [9], -0.303. Besides, the composite z-score is 0.441 (inactive) in test [4] and 0.126 in [10].
In the case of `COc1ccc([Si](C)(C)[C@H]2[C@H](CCn3cc([C@H](O)c4ccccc4)nn3)O[C@@]3(C(=O)N(Cc4cccc(N5CCOC5=O)c4)c4ccccc43)[C@@H]2C)cc1`, the z-score is -0.332 in test [1]; 0.548 (inactive) in test [2]; -1.59 (inactive) in test [3]; 1.43 (inactive) in [5]; 1.18 (inactive) in test [6]; 0.196 (inactive) in [7]. Further, the figures for the z-score in test [8] and in test [9] were 0.0133 (inactive) and -0.754, respectively. Further, the composite z-score was -0.351 (inactive) in test [4] and -0.117 in test [10].
For the compound `O=C1O[C@H](c2ccccc2)[C@H](c2ccccc2)N2[C@H]1[C@@H](C(=O)N1CCN(c3ncccn3)CC1)[C@]1(C(=O)Nc3ccc(C#CC4=CCCCC4)cc31)[C@H]2c1ccc(O)cc1`, the z-score in [1] is 1.03; in [2], 0.866 (inactive); in test [3], 0.0054 (inactive); in test [5], 0.902 (inactive); in test [6] it was 2.46 (inactive); in test [7] it was 0.105 (inactive). The results for the z-score in [8] and in test [9] were 0.557 (inactive) and -0.441, respectively. The composite z-score in test [4] is -0.457 (inactive); in test [10] it was -0.0559.
On to `CN1C(=O)C2C=CC(C(O)c3ccc(-c4ccccc4)s3)N(N(c3ccccc3)c3ccccc3)C2C1=O` (stereo not given), for which the z-score in [1] is -0.748; in test [2], -0.215 (inactive); in test [3], -0.609 (inactive); in test [5] it was 1.23 (inactive); in test [6] it was 0.512 (inactive); in test [7], -0.554 (inactive). The z-score in test [8] is -0.24 (inactive); in test [9], -0.109. Besides, the composite z-score in [4] was -0.585 (inactive); in [10] it was 0.174.
